In experiment [1] the target is Glutathione peroxidase 1 (Homo sapiens) (UniProt P07203). Put plainly: Primary qHTS Assay for Inhibitors of Recombinant Selenoprotein Glutathione Peroxidase 1 (GPX1) (AID 1845191). Also: nearly all actives have a fitted effect of over 65% in size. In short, it runs like this:
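GR-coupled assay: compounds preincubated 30 min at room temperature with GPX1, then reaction started with CHP; final 10 nM GPX1, 1 mM GSH, 0.5 mM CHP, 0.5 mM NADPH, 100 nM GR, 0.01% BSA, pH 7.5 Tris buffer. NADPH fluorescence (340/450 nm) read at 0 and 15 min.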
A general note: Quantitative high-throughput screening tests each substance at several concentrations.

Experiment [2] deals with Phospholipid hydroperoxide glutathione peroxidase GPX4 (Homo sapiens) (UniProt P36969). Put plainly: Primary qHTS Assay for Inhibitors of Recombinant Selenoprotein Glutathione Peroxidase 4 (GPX4) (AID 1845192). Also: nearly all actives have a fitted effect of over 65% in size. In short, it runs like this: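 GR-coupled assay: recombinant GPX4 preincubated 30 min with compound at room temperature; final 200 nM GPX4, 1 mM GSH, 0.5 mM cumene hydroperoxide, 0.5 mM NADPH, 100 nM GR, 0.01% BSA, pH 7.5 Tris. NADPH fluorescence (340/450 nm) read at 0 and 15 min.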
Phospholipid hydroperoxide glutathione peroxidase GPX4 (Homo sapiens), sequence (P36969 whole entry, looked up): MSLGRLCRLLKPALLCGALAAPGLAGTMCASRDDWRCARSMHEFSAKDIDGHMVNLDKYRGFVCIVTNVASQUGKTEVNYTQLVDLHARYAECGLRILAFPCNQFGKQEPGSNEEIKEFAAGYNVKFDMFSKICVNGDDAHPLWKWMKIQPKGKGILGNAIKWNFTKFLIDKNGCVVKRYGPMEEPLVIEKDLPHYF

For experiment [3], the target named is Luciferin 4-monooxygenase (Photinus pyralis) (UniProt P08659). Put plainly: Primary firefly luciferase (FLuc) qHTS assay for identification of artifact compounds. (AID 1845220). Also: nearly all actives have a fitted effect of over 60% in size. Also: potency is read from the fitted curve at half-maximal effect. In short, it runs like this: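 Titrated compounds were incubated 15 min at RT, protected from light, with luciferin and ATP at 10 uM; reaction started with 10 nM FLuc, luminescence imaged at 5 min, and concentration-response fitted by Hill equation.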

Experiment [4] can be described thus: Primary fluorescence-based thiol-reactive (MSTI) qHTS assay for identification of artifact compounds. (AID 1845221).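 Also: series mostly up to about 54 µM; thiol-reactive compounds lower the probe fluorescence signal; nearly all actives have a fitted effect of over 65% in size.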 In short, it runs like this: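 Probe: MSTI 4 uM, PBS pH 7.4, 2% DMSO. Incubation 1 h, RT, light-protected. Readout fluorescence 525/598 nm.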
In experiment [5] the test system is Nanoluciferase (engineered Oplophorus gracilirostris luciferase). The experiment in a line: Primary Nanoluciferase (NLuc) qHTS assay for identification of artifact compounds. (AID 1845222). Also: potency is read from the fitted curve at half-maximal effect. In short, it runs like this:
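qHTS format, against NLuc in S16 cell-conditioned medium. Nano-Glo substrate 1:100 was added after 15 min at room temperature. Luminescence was taken after a further 5 min.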

The nature of experiment [6]: Primary redox qHTS assay for identification of artifact compounds. (AID 1845223). In short, it runs like this: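 Amplex Red (25 uM) and HRP (250 mU/mL) in HBSS, with compounds for 15 min, then 250 uM DTT for 30 min, room temperature, dark. Fluorescence 525/598 nm read; normalized to DMSO and 10 uM DA3003; Hill fit.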
Experiment [7] concerns the target Cytochrome P450 3A4 (Homo sapiens) (UniProt P08684). Put plainly: qHTS for inhibitors of CYP3A4 against the NCATS DSHEA and TCM libraries (AID 1919971).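 Also: inhibition lowers luminescence from luciferin made by CYP3A4.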 In short, it runs like this:
(§1)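 Luminescent P450-Glo format: compounds preincubated 15 min with enzyme and luciferin substrate, reaction run 30-45 min after NADPH regeneration solution. Intraplate controls: ketoconazole for CYP3A4 and CYP2C19, sulfaphenazole for CYP2C9.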

In experiment [8] the target is Cytochrome P450 2D6 (Homo sapiens) (UniProt P10635). The experiment in a line: qHTS for inhibitors of CYP2D6 against the NCATS DSHEA and TCM libraries (AID 1919972). In short, it runs like this:
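Luminescent P450-Glo read-out of CYP2D6 turnover of a luciferin substrate after NADPH-driven reaction of 30-45 min at room temperature. Compounds were first preincubated 15 min with enzyme at titrated concentrations; quinidine was the intraplate control.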

For experiment [9], the target named is Cytochrome P450 2C19 (Homo sapiens) (UniProt P33261). The experiment in a line: qHTS for inhibitors of CYP2C19 against the NCATS DSHEA and TCM libraries (AID 1919974).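 Also: luminescence from luciferin released by CYP2C19 oxidation of a pro-luciferin substrate; potency is read from the fitted curve at half-maximal effect.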 The conditions noted are these: CYP2C19 enzyme inhibition, luminescence qHTS. In short, it runs like this: as §1
Cytochrome P450 2C19 (Homo sapiens), sequence (P33261 whole entry, looked up): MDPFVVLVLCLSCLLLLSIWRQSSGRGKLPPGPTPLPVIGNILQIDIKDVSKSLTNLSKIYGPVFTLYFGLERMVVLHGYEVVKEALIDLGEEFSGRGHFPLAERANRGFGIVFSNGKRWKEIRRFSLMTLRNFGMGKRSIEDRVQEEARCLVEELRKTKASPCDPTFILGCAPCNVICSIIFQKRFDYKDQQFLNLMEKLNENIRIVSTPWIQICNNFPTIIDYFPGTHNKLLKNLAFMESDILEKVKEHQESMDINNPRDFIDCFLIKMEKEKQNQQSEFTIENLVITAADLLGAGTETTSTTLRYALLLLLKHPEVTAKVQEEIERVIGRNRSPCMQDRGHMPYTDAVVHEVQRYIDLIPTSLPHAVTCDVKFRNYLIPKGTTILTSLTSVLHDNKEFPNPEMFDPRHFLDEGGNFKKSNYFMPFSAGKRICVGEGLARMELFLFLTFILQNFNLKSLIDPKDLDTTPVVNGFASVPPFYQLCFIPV
A short description of experiment [10]: KB-3-1 P-gp reporter qHTS against the NCATS DSHEA and TCM libraries (AID 1919975). In short, it runs like this:
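Cell viability by CellTiter-Glo luminescence following ~72 h compound exposure (concentration-response). Uses parental, non-P-gp-overexpressing KB-3-1 line, 500 cells/well in DMEM/10% FBS, attached ~4 h before dosing.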

Records with an inconclusive call do not appear. Activity calls are given as the source filed them. Calls follow the shape of the dose curve; as a rule, active = well fitted curve in the direction sought with a large enough effect; inconclusive = small, poorly fitted or top-dose-only effect, or another doubt; inactive = no such curve, though single readings can be large; an effect the other way counts as inactive or inconclusive. Where a SMILES comes first, the peptide text is derived from it. [ ]: non-standard residue; d: D form. pGlu = O=C1CC[C@@H](C(=O)O)N1; Thz = O=C(O)[C@@H]1CSCN1

Glutathione peroxidase 1 (Homo sapiens), sequence (P07203 whole entry, looked up): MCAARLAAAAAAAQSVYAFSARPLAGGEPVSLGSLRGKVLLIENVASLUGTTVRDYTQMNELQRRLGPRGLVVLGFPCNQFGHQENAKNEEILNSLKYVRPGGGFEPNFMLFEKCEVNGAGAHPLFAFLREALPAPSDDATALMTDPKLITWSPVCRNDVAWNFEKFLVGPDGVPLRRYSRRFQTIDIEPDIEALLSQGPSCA
Cytochrome P450 3A4 (Homo sapiens), sequence (P08684 whole entry, looked up): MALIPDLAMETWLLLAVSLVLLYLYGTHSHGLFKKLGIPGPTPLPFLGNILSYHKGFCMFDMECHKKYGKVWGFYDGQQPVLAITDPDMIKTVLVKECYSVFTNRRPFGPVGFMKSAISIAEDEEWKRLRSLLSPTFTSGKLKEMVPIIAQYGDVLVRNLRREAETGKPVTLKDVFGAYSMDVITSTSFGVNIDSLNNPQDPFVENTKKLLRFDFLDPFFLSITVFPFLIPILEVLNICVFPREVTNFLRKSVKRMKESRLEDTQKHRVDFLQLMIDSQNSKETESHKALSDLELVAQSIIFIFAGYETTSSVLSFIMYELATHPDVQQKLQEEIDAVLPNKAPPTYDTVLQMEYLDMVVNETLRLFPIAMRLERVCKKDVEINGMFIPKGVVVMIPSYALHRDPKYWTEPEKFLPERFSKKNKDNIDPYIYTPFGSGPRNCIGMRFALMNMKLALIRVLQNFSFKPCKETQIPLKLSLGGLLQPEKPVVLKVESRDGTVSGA
Cytochrome P450 2D6 (Homo sapiens), sequence (P10635 whole entry, looked up): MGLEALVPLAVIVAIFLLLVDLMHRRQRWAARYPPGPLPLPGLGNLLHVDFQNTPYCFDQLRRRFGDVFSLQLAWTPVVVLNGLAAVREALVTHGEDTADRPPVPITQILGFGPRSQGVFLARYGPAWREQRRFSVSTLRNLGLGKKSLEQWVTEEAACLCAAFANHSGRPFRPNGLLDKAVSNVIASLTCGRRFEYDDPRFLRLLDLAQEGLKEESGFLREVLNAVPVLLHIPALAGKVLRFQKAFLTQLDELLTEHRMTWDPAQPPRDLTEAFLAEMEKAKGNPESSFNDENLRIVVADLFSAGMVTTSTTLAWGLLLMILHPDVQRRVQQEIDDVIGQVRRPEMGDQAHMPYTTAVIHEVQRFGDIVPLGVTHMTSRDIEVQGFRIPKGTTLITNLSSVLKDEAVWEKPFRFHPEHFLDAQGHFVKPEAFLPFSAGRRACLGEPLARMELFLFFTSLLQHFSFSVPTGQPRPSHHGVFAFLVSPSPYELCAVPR

For the molecule `NS(=O)(=O)c1ccc(-n2nc(C(F)(F)F)cc2-c2ccc(Cl)cc2)cc1`, the Potency entry in experiment [1], in [2], in experiment [3] and in experiment [5] was “inactive” each time. Besides, the result in experiment [4] and in experiment [6] was inactive.

In the case of `O=C(O)c1cc(O)c(O)c(O)c1`, in [2], the Potency result is “inactive”. In addition, the molecule was called inactive in experiment [7], in experiment [8] and in [10]. Also, the Potency in [9] is 3.55 µM (active).

Regarding `O=C(O)CCCC[C@@H]1CCSS1`, the Potency result in [2] is “inactive”.

As for `C#CC1(O)CC[C@H]2[C@@H]3CCC4=CCCC[C@@H]4[C@H]3CC[C@@]21C` (some centres not stated), the Potency entry in experiment [2] was “inactive”.

Take `COc1ccc(/C=C/C(=O)Nc2ccccc2C(=O)O)cc1OC`: the Potency result in [1] and in [2] was “inactive” throughout. The results for the Potency in experiment [3] and in experiment [5] were 3.01 µM (active) and 21.3 µM (active), respectively. Also, the call in [4] and in experiment [6] was inactive.

As to `Fc1ccc2[nH]c(CN3CCN(c4ccccn4)CC3)cc2c1`, the Potency entry in [1], in experiment [2], in [3] and in experiment [5] was “inactive” in each case. For the same molecule, the outcome in [4] and in [6] was inactive.

Take `C[S+](CC[C@H](N)C(=O)O)C[C@H]1O[C@@H](n2cnc3c(N)ncnc32)[C@H](O)[C@@H]1O` (some centres not stated): the outcome in experiment [7], in experiment [8] and in experiment [10] was inactive. Moreover, in experiment [9], the Potency was 3.98 µM (active).

On to `CCCCCCCCCCCCCCCCCC(=O)O`, for which the Potency entry in [1] and in experiment [2] was “inactive” in each case. Further, in [10], the molecule was called inactive.

`O=C1NC(=O)/C(=C/c2ccc(-c3ccc(F)cc3O)o2)S1`: in experiment [2], the Potency entry was “inactive”.

For the molecule `Cc1ccc2c(n1)Oc1ccc(C(C)C(=O)OCC(=O)N(C)C)cc1C2` (configuration not stated), the Potency result in experiment [1], in [2] and in experiment [5] was “inactive” each time. In addition, the molecule was called inactive in [4] and in experiment [6].

`OCC1O[C@H]([S-])[C@H](O)[C@@H](O)[C@@H]1O.[Au+]` (some centres not stated): the Potency entry in [2] was “inactive”.

For `CC(=O)O[C@H]1C[C@@]2(C)[C@@H](C[C@@H](O)[C@H]3[C@@]4(C)CC[C@@H](O)[C@@H](C)[C@@H]4CC[C@@]32C)/C1=C(\CCC=C(C)C)C(=O)O`, the Potency result in experiment [1], in [2], in experiment [3] and in experiment [5] was “inactive” in each case. The molecule was classed as inactive in [4] and in experiment [6].

For `O=[N+]([O-])c1ccc(CNc2nc(NCc3cccc(C(F)(F)F)c3)nc3nc[nH]c23)cc1`, the Potency entry in experiment [1], in experiment [2], in experiment [3] and in experiment [5] was “inactive” each time. The molecule was classed as inactive in [4] and in experiment [6].

As for `COC(=O)C1=C(C)NC(C)=C(C(=O)OC)C1c1cccc(NC(=O)NCCCN2CCC(c3cccc(OC)c3)CC2)c1`, the Potency result in [1], in [2], in [3] and in experiment [5] was “inactive” throughout. The molecule was called inactive in experiment [4] and in [6].

For `C=CC(C)=C[C@@]1(C)SC(=O)C(C)=C1O`, the Potency result in [2] is “inactive”.

Take `O=C1CC[C@@H](C(=O)N2CSC[C@H]2C(=O)O)N1` ([pGlu]-[Thz]-OH): the Potency entry in experiment [1], in experiment [2], in experiment [3] and in [5] was “inactive” in each case. Also, the molecule was classed as inactive in [4] and in experiment [6].

In the case of `CN1[C@@H]2CC[C@H]1CC(OC(=O)C(CO)c1ccccc1)C2` (some centres not stated), the Potency entry in experiment [2], in experiment [3] and in [5] was “inactive” each time. The result in experiment [4] and in experiment [6] was inactive.

For the molecule `CC1(C)S[C@@H]2[C@H](NC(=O)[C@H](N)c3ccc(O)cc3)C(=O)N2[C@H]1C(=O)O`, the Potency entry in [2], in experiment [3] and in [5] was “inactive” throughout. Also, in experiment [6], the molecule was classed as inactive.

As to `Cc1cc(O)c2ccccc2c1O`, the Potency result in experiment [2] is “inactive”.

On to `C/C(=N\O)c1ccc(OCC(=O)N2CCCCC2)cc1`, for which the Potency entry in experiment [1], in experiment [2] and in experiment [5] was “inactive” each time. Moreover, the call in experiment [4] and in experiment [6] was inactive.

In the case of `Nc1ccc(O)c(C(=O)O)c1`, the Potency entry in [2] was “inactive”.

Take `CC(=O)SCC(CC(=O)c1ccc(C)cc1)C(=O)O` (configuration not stated): the Potency result in experiment [1], in [2] and in [5] was “inactive” each time. Moreover, the molecule was classed as inactive in [4] and in experiment [6].

Consider `CC1(C)[C@@H](O[C@H]2O[C@H](C(=O)O)[C@@H](O)[C@H](O)[C@H]2O[C@@H]2O[C@H](C(=O)O)[C@@H](O)[C@H](O)[C@H]2O)CC[C@]2(C)[C@H]3C(=O)C=C4[C@@H]5C[C@@](C)(C(=O)O)CC[C@]5(C)CC[C@@]4(C)[C@]3(C)CC[C@@H]12`, for which the Potency result in experiment [2] and in experiment [3] was “inactive” each time. Also, the molecule was called inactive in experiment [4] and in experiment [6].

In the case of `COc1cc(CNC(=O)CCCC/C=C/C(C)C)ccc1O`, the Potency result in experiment [1], in experiment [2], in experiment [3] and in [5] was “inactive” each time. Also, the outcome in [4] and in experiment [6] was inactive.

Regarding `O=C(O)CC1CC(c2ccccc2)=NO1` (configuration not stated), the Potency result in [1], in experiment [2], in experiment [3] and in experiment [5] was “inactive” throughout. In addition, the call in [4] and in experiment [6] was inactive.

Consider `COc1cc(NC(C)CCCN)c2ncccc2c1` (configuration not stated), for which the Potency result in experiment [2] was “inactive”.

The values are drawn from PubChem BioAssay (NCATS).
